Binding signal data for 14 molecules are collected here from paper PMC12136788.

In all, about 5,800 sequences were measured (“enrichment r”: median about 0.68, highest 2% from about 11 on). The list is a sample of the results.

T1: UNK ZnF1-6 (called full-length) (human, UniProt Q9C0B0 30-357)
T1 sequence: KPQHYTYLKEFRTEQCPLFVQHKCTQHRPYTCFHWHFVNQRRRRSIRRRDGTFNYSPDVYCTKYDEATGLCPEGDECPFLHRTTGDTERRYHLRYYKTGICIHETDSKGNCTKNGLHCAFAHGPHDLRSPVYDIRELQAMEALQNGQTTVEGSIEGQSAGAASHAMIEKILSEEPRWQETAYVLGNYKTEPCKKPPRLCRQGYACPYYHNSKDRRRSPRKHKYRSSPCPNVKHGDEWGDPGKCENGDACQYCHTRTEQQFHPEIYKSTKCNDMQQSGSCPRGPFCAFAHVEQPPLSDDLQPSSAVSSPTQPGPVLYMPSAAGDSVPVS

B1: ENSG00000087269:stop:overlap|stop_codon|ENSG00000087269|stop_codon|NA|stop_codon (ssRNA)
RNA: GGGAGUUCUACAGUCCGACGAUCGGCUGGCUGGUCUCGAAUUCCCGACCUCAGGUAAUCCACCUGCCUUGGCCCCCCAAUUAUAGGUGUGAGCCACAGCACCCAGCCAAAAAAGUAAUUUUUUUUAGAGUAAUAAUGCUAUAACAACAGAGGAUUGAGCAUCA
B2: chr5:41382290:41382405:-|CDS|ENSG00000182836|unk|total|mutant (ssRNA)
RNA: GGGAGUUCUACAGUCCGACGAUCGGCCAAAAAGCUCAUGCGGAAAUGGUCCGCCACUCAGACAAUGAAUUUUACUGGCCAGCCCGGAGCUGGAAUUCGUUAUUUUGAUCUUCGAAUUUCCACCAAGCCCAGAGACCCCGACAACAACAGAGGAUUGAGCAUCA
B3: chr1:71064632:71064733:-|3pUTR|ENSG00000132485|msi1|total|mutant (ssRNA)
RNA: GGGAGUUCUACAGUCCGACGAUCGCUAAGACAGGAUUACCCCGGCUUGCCUGAACUUUGGGCAUGGAAGAAAGACUGGAAACCCGUUGGAAACAACAUACUUAUGGAAAAGAAAGUCAGCCUUUUUAUGCUGUUAACAGAUGUCAACAGAGGAUUGAGCAUCA
B4: chr1:183142599:183142700:+|CDS|ENSG00000135862|msi1|FALSE|unique (ssRNA)
RNA: GGGAGUUCUACAGUCCGACGAUCAACGAGAUUGAAGGCACCCUAAACAAAGCCAAAGAUGAAAUGAAGGUCAGCGAUCUUGAUAGGAAAGUGUCUGACCUGGAGAAUGAAGCCAAGAAGCAGGAGGCUGCCAUCAUGGACUAUCAACAGAGGAUUGAGCAUCA
B5: chr1:23091194:23091296:-|CDS|ENSG00000169641|unk|FALSE|unique (ssRNA)
RNA: GGGAGUUCUACAGUCCGACGAUCCUCCAGAAGGACCCAAAGUAGCCUCACUGUGUCAGAGGUGCUUACCCGUCGGAAUCGGGUAGGAGACACCAUCACUGUCGCAGCCUGGAACCACUCAGCAAGCAUGGUGAGUUCCAGCCUCAACAGAGGAUUGAGCAUCA
B6: ENSG00000160209:stop:overlap|stop_codon|ENSG00000160209|stop_codon|NA|stop_codon (ssRNA)
RNA: GGGAGUUCUACAGUCCGACGAUCCCUUGACCUCCUGGGCUGAAGCAAUCUUUCUGCCUCCACCUCCCGAGUGGCUGGGACUAUAGUUGUGCACCAGCACGCCCACCUCCUGCCCAGGGUUGUUACUGGGGUGGUCACGUGGGCCAACAGAGGAUUGAGCAUCA
B7: chr1:212100457:212100572:+|CDS|ENSG00000143476|unk|FALSE|unique (ssRNA)
RNA: GGGAGUUCUACAGUCCGACGAUCAGAAGAGGCUCUGUCUCCUCCGUCUCUCCCAAGCCACCUUCAUCUUUCAAGAUGUCGAUUAGAAACUGGGUGACCCGAACACCUUCCUCAUCACCACCCAUCACUCCACCUGCUUCGGAGCAACAGAGGAUUGAGCAUCA
B8: chr20:63196482:63196583:-|3pUTR|ENSG00000149658|msi1|total|mutant (ssRNA)
RNA: GGGAGUUCUACAGUCCGACGAUCUGAUUUUUGCCCAGAUGGAUCUGCAUUUAUUUGUACUUUUUCUAUGUAUUAUAAUCCUGCCGAAGUCACUAAUAAAGGAGUAUUUUUUUUGUCAGCUUAUCAAUCAGACUGAUCUAAUGUCAACAGAGGAUUGAGCAUCA
B9: chr16:55506527:55506628:+|3pUTR|ENSG00000087245|msi1|FALSE|unique (ssRNA)
RNA: GGGAGUUCUACAGUCCGACGAUCUAUCAGUUUUAAUGCUACUACUAACAAUGAACAGUAACAAUAAUAUCCCCCUCAAUUAAUAGAGUGCUUUCUAUGUGCAAGGCACUUUUCACGUGUCACCUAUUUUAACCUUUCCAACCACAACAGAGGAUUGAGCAUCA
B10: ENSG00000107863:be:win_4351|CDS|ENSG00000107863|bound_else_gene|NA|bound_elsewhere_windowed (ssRNA)
RNA: GGGAGUUCUACAGUCCGACGAUCCACAAUGAUACUAAAGAGGAGUCCAAAAAAGAAAGUGAGACACUGGGCAGAAAACAGAAGAUCAUCAUUGCCAAAGAAAACAGCACUAGGAAAGACCCCAGCACGACAAAAGAUGAAAAGCAACAGAGGAUUGAGCAUCA
B11: chr13:42886387:42888493:-|three_prime_utr|ENSG00000133106|control|control|control (ssRNA)
RNA: GGGAGUUCUACAGUCCGACGAUCCAUAUUUAAUCUCUACUGCCAGGGAAAUGCUACAUUAUUUUUCUAAUUGGAAGUAUAAUUAGAGUGAUGUUGGUAGGGUAGAAAAAGAGGGAGUCACUUGAUGCUUUCAGGUUAAUCAGACAACAGAGGAUUGAGCAUCA
B12: chr4:143221337:143221438:+|3pUTR|ENSG00000170185|unk|FALSE|unique (ssRNA)
RNA: GGGAGUUCUACAGUCCGACGAUCUUGAAAGGUAAUAGAUUUUCCAGAAGUAAAAUCUGAUGGUUCUAAAUCAAUCAAUGUGAUAGUUCAUUUUUAACUCUUAGAAGAAUUCAGAGGAAAUUAACCCAGCUAAGUAAAAAAUCUCAACAGAGGAUUGAGCAUCA
B13: chr1:46316673:46316776:+|3pUTR|ENSG00000173660|unk|FALSE|unique (ssRNA)
RNA: GGGAGUUCUACAGUCCGACGAUCUGUUUCUUAUUUGUGUAACUGUAAGUUCACAUGAACCUCAUGGGUUUGGCUUAGGCUGGUAGCUUCUAUGUAAUUCGCAAUGAUUCCAUCUAAAUAAAAGUUCUAUGAUCUGCAAACCUGCAACAGAGGAUUGAGCAUCA
B14: chrX:53645320:53645442:-|CDS|ENSG00000086758|unk|FALSE|unique (ssRNA)
RNA: GGGAGUUCUACAGUCCGACGAUCUUAUUGGCUUCCUCUGAUAUGCAAGUGGUGCUGGCAGUCCUCAAUCUCCUAUAUGUAUUUAGCAAAAGAUCAAACUACAUCACUCGUCUGGGAUCUGACAAGAGGACCCCGCUGCUAACUCAACAGAGGAUUGAGCAUCA

The target of the experiment is T1, UNK ZnF1-6 (called full-length). Nature of the experiment: nsRBNS (natural sequence RNA bind-n-seq); RBNS binding buffer (assumed for nsRBNS): 25 mM Tris pH 7.5, 150 mM KCl, 3 mM MgCl2, 0.01% Triton X-100, 500 ug/ml BSA, 20 U/ml SUPERase-In, 4 C; UNK is unkempt and MSI1 is Musashi-1; names of the RNAs are library labels; protein concentration not given here; high values mean tight binding.
With B1, the binding signal worked out at 0.968 enrichment R.

Regarding B2, the binding signal is 0.445 enrichment R.

In the case of B3, the binding signal was 0.548 enrichment R.

The molecule B4 registered a binding signal of 0.678 enrichment R.

B5 had a binding signal of 0.389 enrichment R. The figure for B6 is 0.427 enrichment R; for B7 it is 0.772 enrichment R. Regarding B8, the binding signal came to 0.665 enrichment R. Molecule B9 returned a binding signal of 0.763 enrichment R. The value for B10 was 0.687 enrichment R. The figure for B11 is 0.481 enrichment R; for B12 it is 0.783 enrichment R; for B13 it is 0.574 enrichment R.

B14 displayed a binding signal of 0.899 enrichment R.
